Shown are actives, neighbours in structure and some others; about 6.4% of the full set was active somewhere.
RORgamma inh: ROR gamma (mouse) transcription inhibition | AID 2551 | Drosophila S2 Gal4-RORgamma UAS-luciferase reporter, 20 h | Potency, µM (top dose mostly 53.6 µM), for the others: at the top dose activity change, negative = inhibition, most hits filed as inhibitors | P51450 | 310,000 compounds, 5.4% hits; note: nearly all actives have a fitted effect of over 60% in size
Target sequence (P51450 whole entry, looked up, the tested form may be a part): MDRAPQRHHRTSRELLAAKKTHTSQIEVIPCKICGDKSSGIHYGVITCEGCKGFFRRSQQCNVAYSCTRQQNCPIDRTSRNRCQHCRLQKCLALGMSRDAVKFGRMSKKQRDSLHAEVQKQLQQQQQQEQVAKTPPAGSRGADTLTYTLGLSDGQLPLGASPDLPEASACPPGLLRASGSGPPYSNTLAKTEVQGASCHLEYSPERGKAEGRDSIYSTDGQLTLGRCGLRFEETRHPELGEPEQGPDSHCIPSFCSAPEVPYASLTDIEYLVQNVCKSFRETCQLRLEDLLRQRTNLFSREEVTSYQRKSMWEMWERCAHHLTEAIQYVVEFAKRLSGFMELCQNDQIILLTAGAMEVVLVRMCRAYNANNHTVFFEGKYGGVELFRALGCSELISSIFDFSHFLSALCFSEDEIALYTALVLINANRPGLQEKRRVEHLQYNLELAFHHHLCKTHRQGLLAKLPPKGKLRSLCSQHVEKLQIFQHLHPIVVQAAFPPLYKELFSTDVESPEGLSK
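Luciferase reporter read in Schneider cells carrying Gal4-RORγ (mouse) and UAS-Photinus luciferase; cells given compound 1 h before 700 uM copper sulfate induction, then incubated 20 h at ambient temperature.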
Luc counter: counter-screen: inhibitors of Kinase-Glo firefly luciferase; Q27757; Kinase-Glo luciferase, ATP luminescence, 8 min; Potency, µM (titrated, usually from 38.3 µM), inactives show at the highest dose activity change, negative = inhibition, actives largely listed as inhibitors; 200,000 compounds, 0.28% hits; AID 1379; note: nearly all actives have a fitted effect of over 60% in size
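Light output from Kinase-Glo luciferase with luciferin and 10 uM ATP in 50 mM imidazole pH 7.2, KCl, MgCl2, Tween 20, BSA; compound pin-delivered, 8-min ambient incubation, then luminescence read.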
Gal4-VP16 FLuc: Gal4-VP16 reporter inhibition counter-screen; Drosophila S2 Gal4-VP16 UAS-luciferase, luminescence, 20 h; Potency, µM (titrated, usually from 53.6 µM), without a hit: at the top dose activity, negative = inhibition, usual class: inhibitors; 310,000 compounds, 3.5% hits;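 note: Gal4-VP16 expression switched on by copper sulfate through the metallothionein promoter; nearly all actives have a fitted effect of over 50% in size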
An asterisk follows results filed as active; [ ] = another dose, or the depositor's remark. Calls come from the whole dose curve; as a rule, active = well fitted curve in the direction sought with a large enough effect; inconclusive = small, poorly fitted or top-dose-only effect, or another doubt; inactive = no such curve, though single readings can be large; an effect the other way counts as inactive or inconclusive. % is set by controls: 0 for no effect and ±100 for the full control effect; potency is the fitted concentration of half-maximal effect.

What do the screens show for `COc1ccc(CNC(=O)c2nc(S(=O)(=O)Cc3ccccc3)ncc2Cl)cc1`?
RORgamma inh: 5.62µM*; Gal4-VP16 FLuc: 3.55µM*

Results for O=C(N/N=C/c1cccc([N+](=O)[O-])c1O)C(O)(c1ccccc1)c1ccccc1 ?
RORgamma inh: 0.708µM*; Gal4-VP16 FLuc: 1.26µM*

What do the screens show for `Fc1ccc(-c2n[nH]c(=S)n2CC2CCCO2)cc1` (configuration not stated)?
RORgamma inh: 11.2µM*; Luc counter: -1.9%; Gal4-VP16 FLuc: inconclusive

How did O=C(/C=C/c1ccccc1Cl)Nc1cccc(O)c1 do in these assays?
RORgamma inh: 0.316µM*; Luc counter: -23.1%; Gal4-VP16 FLuc: 2.51µM*

How did O=C(CN1C(=O)/C(=C/c2cccc(Br)c2)SC1=S)NCCCN1CCOCC1 do in these assays?
RORgamma inh: -1.7%; Gal4-VP16 FLuc: -2.3%

What do the screens show for `O=C(c1cccnc1)c1ncc(C(F)(F)F)cc1Cl`?
RORgamma inh: 9.4%; Gal4-VP16 FLuc: -0.1%

Results for Cc1cccc(C)c1OCC(=O)N[C@@H](Cc1ccccc1)[C@@H](O)C[C@H](Cc1ccccc1)NC(=O)[C@H](C(C)C)N1CCCNC1=O ?
RORgamma inh: inconclusive; Gal4-VP16 FLuc: 2.0%

How did C/C(=N\NC(=O)c1cc(C)oc1C)c1ccc(N2CCOCC2)cc1 do in these assays?
RORgamma inh: inconclusive; Luc counter: 0.2%; Gal4-VP16 FLuc: 4.2%

Results for O=c1c2cc(Cl)ccc2nc(-c2ccccc2)n1O ?
RORgamma inh: 6.31µM*; Luc counter: -0.6%; Gal4-VP16 FLuc: 0.6%

Results for COc1ccc(Sc2nc(-c3ccccc3)ncc2C(=O)O)cc1 ?
RORgamma inh: -5.2%; Luc counter: 1.4%; Gal4-VP16 FLuc: -10.1%

What do the screens show for `CC(=O)OCC#CCSc1nc2ccccc2n1C`?
RORgamma inh: 12.6µM*; Luc counter: -1.3%; Gal4-VP16 FLuc: inconclusive

How did COc1ccc(C(=O)C2CCCN(C(=O)CCc3scnc3C)C2)c(C)c1 (configuration not stated) do in these assays?
RORgamma inh: inconclusive; Luc counter: -8.2%; Gal4-VP16 FLuc: inconclusive

Results for CN=C(Nc1cc(C)nn1-c1ccccc1)c1ccc(F)cc1 ?
RORgamma inh: 0.5%; Luc counter: -2.7%; Gal4-VP16 FLuc: 0.5%

What do the screens show for `O=C(Nc1ccc(O)c2c(=O)cc(-c3ccccc3Cl)oc12)c1cc(Cl)cc(Cl)c1`?
RORgamma inh: 1.5%; Gal4-VP16 FLuc: -5.9%

How did CC1(C)CC[C@]2(C)CC[C@@]3(C)C(=CCC4[C@@]5(C)CCC(O)C(C)(C)C5CC[C@@]43C)C2C1 (some centres not stated) do in these assays?
RORgamma inh: 10.8%; Luc counter: 0.1%; Gal4-VP16 FLuc: -2.8%

Results for CC(C)C1=NN(C(=O)c2ccccc2)C(O)(C(C)(C)C)C1 (configuration not stated) ?
RORgamma inh: 4.47µM*; Luc counter: -1.5%; Gal4-VP16 FLuc: inconclusive

How did O=c1cnc2cnc(Nc3ccccc3)nc2n1CCc1ccccc1 do in these assays?
RORgamma inh: 2.8%; Gal4-VP16 FLuc: -6.1%

How did COc1ccc(CNC(=S)N/N=C/c2ccncc2)cc1 do in these assays?
RORgamma inh: inconclusive; Luc counter: 0.7%; Gal4-VP16 FLuc: inconclusive

What do the screens show for `CC12CCC(=O)N1C(C(=O)NCCc1ccccc1)CS2` (configuration not stated)?
RORgamma inh: 7.94µM*; Gal4-VP16 FLuc: 15.8µM*

Results for COc1cnc(-c2ccccn2)nc1NC(C)C ?
RORgamma inh: inconclusive; Luc counter: -3.0%; Gal4-VP16 FLuc: -10.1%

How did S=C(Nc1cccnc1)NC1CCCCCCC1 do in these assays?
RORgamma inh: inconclusive; Luc counter: -4.6%; Gal4-VP16 FLuc: 22.4µM*

How did Cc1cccc(N=C2NC(=O)c3cc([N+](=O)[O-])ccc32)c1 do in these assays?
RORgamma inh: -18.1%; Luc counter: -2.3%; Gal4-VP16 FLuc: 10.1%

What do the screens show for `O=[N+]([O-])c1ccccc1/C=C/C=N/n1c(-c2ccc(Cl)cc2)n[nH]c1=S`?
RORgamma inh: 8.91µM*; Luc counter: -3.0%; Gal4-VP16 FLuc: -17.5%

How did Cc1cnc(CNc2cc(-c3ccoc3)ncn2)cn1 do in these assays?
RORgamma inh: -11.6%; Luc counter: -4.3%; Gal4-VP16 FLuc: -5.3%

Results for Cc1ccnc(NS(=O)(=O)c2ccc(NC(=O)C3C4C=CC(C4)C3C(=O)O)cc2)n1 (configuration not stated) ?
RORgamma inh: -9.0%; Gal4-VP16 FLuc: -4.6%

Compound activity (PubChem BioAssay)
